FECH inh: inhibitors of human ferrochelatase, primary screen, biochemical, purified FECH, Ni-mesoporphyrin absorbance; 20,000 compounds, 3.3% hits; calls only at 10 µM (by protocol); Ferrochelatase, mitochondrial (Homo sapiens), P22830; Ni-mesoporphyrin absorbance 550 nm;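 active = enzyme reaction rate more than 3 SD below the solvent-only control wells on the same plate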;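 note: lower slope than DMSO wells means FECH inhibition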
Target sequence (P22830 whole entry, looked up): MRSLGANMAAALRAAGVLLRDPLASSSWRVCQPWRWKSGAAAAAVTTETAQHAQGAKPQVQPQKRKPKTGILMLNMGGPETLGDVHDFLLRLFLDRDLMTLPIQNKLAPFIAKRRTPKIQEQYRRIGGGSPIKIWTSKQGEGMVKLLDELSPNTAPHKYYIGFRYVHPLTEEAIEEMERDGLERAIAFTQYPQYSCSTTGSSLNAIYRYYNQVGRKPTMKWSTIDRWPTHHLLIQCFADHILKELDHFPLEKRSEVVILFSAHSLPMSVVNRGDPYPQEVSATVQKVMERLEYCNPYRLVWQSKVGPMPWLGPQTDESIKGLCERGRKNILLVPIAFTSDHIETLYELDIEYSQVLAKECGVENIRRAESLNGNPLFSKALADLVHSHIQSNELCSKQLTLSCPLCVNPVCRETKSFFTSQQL
* hit, by the source's call; i = inactive; + = active, no number. The full list was thinned out, with hits kept by preference.

SMILES	FECH inh
CCc1nc2nc(C)c(NC(=O)Nc3cccc(F)c3)c(=O)n2[nH]1	i
CCOCCCN1C(=O)CSc2c(c3ccccc3n2C)C1C(=O)NCCC(C)C (stereo not given)	i
Cc1ccc(NC(=O)CN2CCN(Cc3ccccc3C)S2(=O)=O)cc1C	i
Cc1ccc(NC(=O)CN2CCN(Cc3ccc(F)cc3)S2(=O)=O)cc1	i
O=C1CC(=O)Nc2cc(S(=O)(=O)N3CCOCC3)ccc2N1	i
COCCN(Cc1cccs1)C(=O)C(=O)Nc1ccc(C)cc1	i
COc1ccc(NCc2nc3nc(C)c(Cc4ccc(Cl)cc4)c(=O)n3[nH]2)cc1	+
Cc1ccc(NC(=O)CN2CCN(Cc3ccc(F)cc3)S2(=O)=O)c(C)c1	i
COC(=O)CC1=CC(=O)N(CC(=O)Nc2ccc(F)cc2F)c2ccccc2N1	i
CC(C)(C)c1ccc(-c2nc3nc(CNc4ccc(Br)cc4)cc(=O)n3[nH]2)cc1	i
Cc1n[nH]c(C)c1CCNC(=O)c1cn(CCc2ccccc2)nn1	i
COc1ccc(CNC(=O)CN2CCCN(Cc3ccccc3Cl)S2(=O)=O)cc1	i
O=c1[nH]nc(CCn2cccn2)n1-c1ccccc1-c1ccccc1	i
O=c1cc(CNc2ccccc2)nc2nc(NCc3ccc(F)cc3)[nH]n12	i
CCCc1c(C)nc2ncnn2c1Sc1ccc(NC(=O)c2ccco2)cc1	i
O=S(=O)(NCCn1c(-c2ccccc2)nc2cccnc21)c1cccc(Cl)c1	i
Cc1nc2nc(C3CC3)[nH]n2c(=O)c1NC(=O)Nc1ccc(Cl)cc1	i
COc1cc2c(=O)n(Cc3ccc(C(=O)NC(C)C)cc3)c(=O)n(CC(=O)NC(C)C)c2cc1OC	i
CCC1=C(c2ccc(OC)cc2)S(=O)(=O)N(CC(=O)Nc2ccc(F)cc2F)C1=O	i
Cc1cccc(C)c1NCc1cc(=O)n2[nH]c(NCc3ccccc3)nc2n1	i
CCc1c(C)nc2ncnn2c1Sc1ccc(NC(=O)Nc2cccc(C)c2)cc1	i
COc1ccc(C2C=C(c3ccccc3)Nc3nc(NC(=O)c4ccccc4)nn32)cc1 (stereo not given)	i
CCCCN(CC)c1ncc(NS(=O)(=O)c2ccc(OC)c(Cl)c2)cc1C(=O)O	i
CCN1CCN(C(=O)CN2C(=O)C3CCCCN3c3ccc(C(=O)N(C)C)cc32)CC1 (stereo not given)	i
Cc1ccc(NCc2nc3nc4c(c(=O)n3[nH]2)CCC4)cc1Cl	+
SMILES	FECH inh
O=C(c1ccccc1)N1CCC(NCc2cnn(Cc3ccccc3)c2)CC1	i
Cc1ccc(C2=CC(c3ccc(C)cc3)n3nc(NS(=O)(=O)c4ccc(C)cc4)nc3N2)cc1 (stereo not given)	+
O=C(CN1CCC(c2ccccc2C(=O)O)C1)NCc1ccccn1 (stereo not given)	i
O=c1cc(CNc2ccc(Cl)cc2)nc2nc(NCc3ccccc3)[nH]n12	+
CCN1C(SCC(=O)Nc2cc(OC)cc(OC)c2)=NS(=O)(=O)c2ccccc21	i
CCC(CC)C(=O)Nc1ccc(Nc2nc(C)cc(Nc3ccc(OC)cc3)n2)cc1	i
Cc1cccc2c(=O)n(CCN3CCCC(c4ccccc4)C3)cnc12 (stereo not given)	i
CN1CC(=O)N(CC(=O)NCc2ccc(F)cc2)c2ccccc2C1=O	i
Cc1cc(CN2CCCC2)ccc1Oc1ccc(-c2ccccc2)nn1	i
Cc1cccc(CNc2nc(-c3nnc(-c4ccc(F)cc4)o3)nc3ccccc23)c1	i
Cc1cccc(N2C(=O)N(Cc3ccc(C)c(C)c3)c3ccccc3S2(=O)=O)c1	+
CCOC(=O)C1CCN(S(=O)(=O)c2cc(N3C(=O)CCS3(=O)=O)ccc2C)CC1	i
CC(C)Cc1cc(CNc2ncnc3sc4c(c23)CCNC4)no1	i
CS(=O)(=O)c1ccc(CC(=O)N2CCC3(CCCO3)CC2)cc1	i
CNC(=O)c1ccc(Cn2c(=O)c3cc(OC)c(OC)cc3n(CC(=O)NCCCOC)c2=O)cc1	+
COc1cc(C(=O)N(Cc2nc3nc(C)cc(C)n3n2)c2cccc(C)c2)cc(OC)c1OC	i
CCn1c(C2CCN(C(=O)Cc3ccccn3)CC2)nn(C)c1=O	i
Cc1ccc(Cl)cc1NC(=O)CCc1c(C)nn(-c2cc(N3CCCC3)ncn2)c1C	i
O=C(NC(c1ccccc1)c1ccccc1)c1nc[nH]c1C(=O)NCc1ccccn1	+
CN1CC(=O)N(CC(=O)NCCc2nc3ccccc3[nH]2)c2ccccc2C1=O	i
Cc1ccc(NC(=O)C2CCCC2)c(-n2cnnc2)c1	i
Cc1ccc(NCc2cc(=O)n3[nH]c(NCc4ccc(F)cc4)nc3n2)cc1C	i
Cc1ccc(NC(=O)CSc2cc(Oc3cc(C)cc(C)c3)ncn2)cc1	+
CCc1ccc2c(c1)-c1ccccc1S(=O)(=O)N2CC(=O)Nc1ccccc1OC	i
CCn1c(CNS(=O)(=O)c2ccc(CC(C)C)cc2)nc2cccnc21	i
SMILES	FECH inh
Cc1cccc(CN2CCN(CC(=O)Nc3cc(C)ccc3C)S2(=O)=O)c1	+
Cn1ccnc1-c1c(-c2ccccc2)ncn1CCc1n[nH]c(=O)[nH]1	i
C=CCN(C(=O)CCNC(=O)c1ccccc1F)C1CCCC1	i
COc1ccc(-c2nc(CN3CCC(=O)NCC3C)c(C)o2)c(OC)c1C (stereo not given)	i
Cc1c(NCc2cccnc2)cccc1C(=O)N(C)C(C)c1ccncn1 (stereo not given)	i
CCn1c(CCc2nc3ccccc3[nH]2)n[nH]c1=O	i
Cc1nc(N(C)C)nc(NCc2nc3ccccc3c(=O)[nH]2)c1C	i
O=c1cc(CNc2ccccc2)nc2nc(NCc3ccccc3)[nH]n12	i
CN(C)C(=O)COc1ccccc1CN(C)C1CCCc2ccccc21 (stereo not given)	i
Cc1ccc(CN2CCCN(Cc3c(F)cccc3Cl)S2(=O)=O)cc1	+
Cc1cccc(CN2CCCN(CC(=O)Nc3c(C)cc(C)cc3C)S2(=O)=O)c1	+
CCOC(=O)c1cc2ccsc2n1CC(=O)Nc1ccccc1C	i
CCCCN(C)C(=O)c1nc2ccccn2c1CN1CC(O)C1	i
COc1ccc(CC(=O)Nc2cc(C)nn2-c2ncnc3c2cnn3-c2cccc(C)c2C)cc1OC	i
O=S(=O)(NCc1nc2cccnc2n1C1CCCCC1)c1ccc(Cl)cc1	i
Cc1ncc(CN(C)Cc2csc(-c3cccs3)n2)[nH]1	i
Cc1ccc(NC(=O)CN2C(=O)c3cccnc3Sc3ccccc32)cc1F	+
COc1ccccc1N1CCN(Cc2cc(=O)n3[nH]c(-c4cccc(C)c4)nc3n2)CC1	+
COC(=O)c1c(NC(=O)c2cccc(C(F)(F)F)c2)sc2c1CCN(C(C)C)C2	i
Cc1cc(C)n2nc(N(Cc3ccccc3C)S(=O)(=O)c3ccccc3)nc2n1	i
CC(C)c1nc(CCN(C)C(=O)c2ccc(Cl)cn2)no1	i
Cc1nsc(NC(=O)N2CCN(C3CCCC3)C(=O)C2)n1	i
CCc1c(C)nc2ncnn2c1Sc1ccc(NC(=O)Nc2ccc3c(c2)OCCO3)cc1	+
O=C(CCc1ccccc1)Nc1nc2n(n1)C(c1ccccc1Cl)C=C(c1ccccc1)N2 (stereo not given)	i
CC(C)CN(Cc1cnn(C)c1)C(=O)COc1cccc(Cl)c1	i
CCOC(=O)C1CCN(S(=O)(=O)c2cc3c(cc2Cl)NC(=O)CO3)CC1	i
CCOC(=O)N1CCC(NCc2n[nH]c3c2CCCCC3)CC1	i
O=C(NC1CCCCC1)c1nc[nH]c1C(=O)NCc1ccccn1	+
CCCc1cc(=O)n2[nH]c(CNc3ccc(Br)cc3)nc2n1	+
Cc1cccc(N(Cc2nc3nc(C)cc(C)n3n2)C(=O)c2ccc(C(C)(C)C)cc2)c1	+
